# NR3A LBD binder = modulates the human NR3A ligand-binding domain | hit rate 2.5% among 340,000 | AID 1259313 | Tm shift relative to glycine control, % at 25 µM | NR3A LBD differential scanning fluorimetry, Tm shift; 0% = protein alone, 100% = glycine-bound protein;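 active = melting temperature shift of at least 10% of the positive control shift, at one fixed dose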
# pCIP destab = compounds decreasing mouse p/CIP protein stability. F442A p/CIP-EGFP cells, EGFP fluorescence, 16 h. hit rate 0.01% among 290,000. AID 1984. Q05BA5. decrease of EGFP signal, % at 10 µM;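 active = EGFP signal decrease of at least 30% at 10 µM or well 3 SD below plate mean, unless failing retest; inactive = the rest, including hits failing retest or dose response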
# MPTP block = inhibitors of mitochondrial permeability transition pore; AID 602449; isolated mouse mitochondria, Ca2+ swelling absorbance, 30 min; hit rate 1.4% among 360,000; inhibition, % at 10 µM;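 active = inhibition of 50% or more, scaled per plate between neutral and stimulator controls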;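 note: 0% = DMSO wells given calcium and 100% = 1 mM EGTA wells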
# beta cell repl = inducers of beta-cell replication in MIN6 cells; MIN6 cells proliferation, ATPlite luminescence, 48 h; cells starved in 0.2% serum; 100% = growth in 10% serum; proliferation, % at 10 µM; hit rate 0.29% among 330,000; AID 2380;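 active = compounds whose signal lies at least 3.5 SD above the mean of all wells on their plate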;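 note: 0% = DMSO-treated cells in low-serum medium and 100% = 10% serum control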
# FAS-TE inh = FAS thioesterase (human) inhibition. AID 602261. P49327. inhibition, % at 15 µM. hit rate 0.67% among 360,000. recombinant FAS-TE, OMFH fluorogenic substrate, fluorescence endpoint;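 active = compounds whose normalised, plate-corrected inhibition of enzyme fluorescence in the single-dose primary screen is 50% or more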;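 note: 0% = DMSO with enzyme and 100% = substrate without enzyme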
# * = called active by the depositor; / = no result given. Only some compounds are listed: those with a hit (about 4.1% of all), similar ones and a draw of the others.
SMILES,NR3A LBD binder,pCIP destab,MPTP block,beta cell repl,FAS-TE inh
COc1ccc(/C=N\NC(=O)c2cc(O)c(O)c(O)c2)cc1COc1ccc(C(=O)OCC(C)C)cc1,77*,8,9,-5,-17
OC[C@H]1O[C@@H](c2nc3ccc(-c4nc(-c5cccs5)no4)cc3[nH]2)C[C@@H]1O,/,/,-1,/,-6
O=C(Nc1ccc(Cl)cn1)c1ccc(-c2cc(Cl)ccc2Cl)o1,16*,-1,49,-5,2
CCc1cccc(NC(=O)COC(=O)CSc2ccc(C)cc2)c1,/,/,1,/,-5
CC(=O)C[C@H]1c2cc(C(F)(F)F)ccc2S(=O)(=O)N1Cc1ccccc1,0,/,-1,-2,0
CCc1nnc(SCC(=O)Nc2ccc(NC(C)=O)cc2)n1-n1cccc1,18*,/,-1,-1,-8
CC(C)Cc1ccc(-c2cc3nc(NCC4CC4)ccn3n2)cc1,/,/,2,/,15
COc1cc(NC(=O)COc2ccc(Cl)cc2)ccc1-c1cc2ccccc2oc1=O,10*,3,14,-4,23
O=C(CSc1ccc(Cl)cc1)Nc1cccc(-c2nc3ccccc3[nH]2)c1,32*,-7,-3,-1,0
O=C(NC(=S)Nc1cc(Cl)ccc1O)c1cccc(Br)c1,18*,6,0,-2,5
NS(=O)(=O)c1ccc(NC(=S)NCc2ccc(Cl)cc2)cc1,-6,-5,0,-1,6
O=C(CSc1nc2ccccc2s1)c1ccc(O)cc1O,30*,-4,2,0,-2
CCN(CC)C(=O)c1[nH]cnc1C(=O)Nc1ccccc1,0,/,-1,3,-10
COc1ccc(-c2ccnc(SCC(=O)c3ccc(OC)c(OC)c3)n2)cc1,14*,-6,0,0,17
COc1ccc(NC(=O)c2cc(-c3ccccc3)oc2C)cc1,18*,-13,6,0,12
COc1ccc(OC)c(Nc2nc(N(C)c3ccccc3)nc(N)c2[N+](=O)[O-])c1,12*,-24,1,-2,21
O=c1c2ccccc2nc(COc2ccccc2)n1/N=C/c1ccc(O)cc1O,2,-14,2,-6,13
CC(Oc1ccc(Cl)cc1Cl)c1nc(-c2ccc(NC(=O)c3cccnc3)cc2)no1 (stereo unspecified),12*,-10,2,-4,20
O=C(COc1ccc(Br)cc1)N1CCc2ccccc21,12*,-8,9,-1,20
COc1ccc(C(=O)c2c(C)oc3ccc(O)cc23)cc1,0,-9,0,3,2
CCNC(=O)n1cc(-n2cncn2)c(-c2ccccc2)n1,2,2,-2,-4,-11
N#CCC(=O)Nc1ccc(C(=O)OCC(=O)Nc2ccccc2Sc2ccccc2)cc1,16*,-12,-1,-5,23
N#CC(C(=O)Nc1ccc(Cl)cc1)=C1Nc2ccccc2N1,24*,0,0,-1,1
CC[C@]12c3[nH]c4ccc(Cl)cc4c3CCN1C(=O)[C@@H](CC(=O)NC/C=C(\C)CCC=C(C)C)C[C@@H]2C(=O)N1CCN(C(=O)c2ccco2)CC1,-7,/,-1,/,18
COc1ccc(C2Nc3ccccc3C(=O)N2c2ccccc2)cc1CSc1ccccn1 (stereo unspecified),18*,-6,0,4,24
SMILES,NR3A LBD binder,pCIP destab,MPTP block,beta cell repl,FAS-TE inh
COc1cccc(C(O)c2ncc(-c3ccccc3Cl)[nH]2)c1 (stereo unspecified),/,/,0,/,-4
O=C1[C@H]2C(c3ccccc3)=NN(c3ccccc3)[C@H]2C(=O)N1c1ccccc1,-3,-4,1,-1,32
S=C1NC2(CCCC2)Nc2ccccc21,-2,-9,-1,-5,-7
Cc1ccc(N=Nc2ccc(O)c(/C=N\NC(=O)c3ccc(N)cc3)c2)cc1C,1,4,2,-5,-1
CCOc1ccccc1NC(=S)N1CCN(c2ccc(OC)cc2)CC1,10*,5,-2,0,5
Nc1cc2c(cc1Cl)-c1ccc(Cl)cc1C2,30*,/,1,/,20
CCCNC(=O)c1nnsc1S(=O)c1ccc(Cl)cc1 (stereo unspecified),-1,-4,0,-5,14
C(=Cc1c[nH]c2ccccc12)c1ccc2ccccc2n1,22*,/,2,/,18
CC(=O)Nc1ccc(S(=O)(=O)Nc2nc3ccccc3nc2-n2ccc(=NC(=O)c3ccc(F)cc3)cc2)cc1,36*,0,1,0,3
COc1ccc2nc(Nc3ccc4c(c3)OCO4)sc2c1,16*,3,0,-4,11
COC(=O)c1sc(NC(=O)/C=C/c2ccccc2Cl)nc1C,19*,3,2,-3,0
O=C(/C=C/c1ccc(O)c(O)c1)NC(=O)c1ccccc1O,8,-16,-1,-4,-1
Cc1ccc(OCC(=O)Nc2ccc(S(=O)(=O)N3CCOCC3)cc2)c(C)c1,11*,-1,0,-1,12
CCN1C(=O)[C@H]2[C@@H](c3ccc(C(F)(F)F)cc3)N[C@]3(CCCN(Cc4ccc(OC)cc4)C3=O)[C@H]2C1=O,/,/,10,/,-2
CCOc1ccc(/C=N/NC(=O)CC(=O)Nc2ccc(Cl)c(Cl)c2)cc1,20*,-8,6,-2,0
CC(=O)c1cccc(NC(=O)c2ccc3c(c2)CCCC3)c1,0,-17,0,-4,12
CC(C)(C)NC(=O)C1C(c2ccc(C(F)(F)F)cc2)=Nc2ccccc2N1C(=O)c1cccc2ccccc12 (stereo unspecified),/,/,3,/,/
COc1ccc(/C=N/NC(=O)c2ccc(F)cc2)cc1CN1CCc2cc(OC)c(OC)cc2C1C (stereo unspecified),-1,16,-3,-1,-3
Oc1ccc(C=NNC(=S)Nc2ccc(F)cc2)c(O)c1,27*,/,2,/,0
O=[N+]([O-])c1ccc(N2CCCCC2)nc1N1CCCCC1,2,8,4,0,21
COc1ccc(CCNC/C=C/c2ccccc2)cc1,-1,/,1,/,-5
Cn1c(=O)c(NCCc2ccccc2)c2c3c(cccc31)C(=O)c1ccccc1-2,43*,-334,1,-6,-222
CC(C)COC(=O)N1CCCCC1c1cc(C(=O)NC(C)C)no1 (stereo unspecified),/,/,-2,/,1

# High-throughput results (PubChem BioAssay)
